Screening data as filed in PubChem BioAssay.
FLuc modulator: firefly luciferase modulation, counter-screen for miR-21 project | P08659 | purified FLuc, Km substrates, luminescence inhibition | Potency, µM (doses to about 57.5 µM), for inactives: top-dose activity change, negative = inhibition, usual class: inhibitors | hit rate 6.9% among 360,000 | AID 588342;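 further: plate controls were vehicle for no effect and reference inhibitor for full effect; nearly all actives have a fitted effect of over 55% in size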
Target sequence (P08659 whole entry, looked up): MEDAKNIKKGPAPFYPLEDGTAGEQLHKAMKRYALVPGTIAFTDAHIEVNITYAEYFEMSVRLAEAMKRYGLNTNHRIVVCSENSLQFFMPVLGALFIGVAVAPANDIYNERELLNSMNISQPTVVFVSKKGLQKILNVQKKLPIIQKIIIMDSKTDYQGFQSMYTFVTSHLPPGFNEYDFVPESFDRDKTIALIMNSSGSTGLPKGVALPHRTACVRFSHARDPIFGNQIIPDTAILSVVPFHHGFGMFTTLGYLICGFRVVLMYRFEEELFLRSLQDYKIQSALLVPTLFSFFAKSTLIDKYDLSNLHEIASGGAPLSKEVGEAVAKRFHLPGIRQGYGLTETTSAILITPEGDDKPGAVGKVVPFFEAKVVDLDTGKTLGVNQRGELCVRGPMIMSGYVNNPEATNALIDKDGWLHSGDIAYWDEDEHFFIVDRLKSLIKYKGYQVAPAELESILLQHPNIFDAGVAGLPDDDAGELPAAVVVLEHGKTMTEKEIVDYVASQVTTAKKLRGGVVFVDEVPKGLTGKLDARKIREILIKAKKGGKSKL
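Purified P. pyralis luciferase, 10 nM final, with Km-level 10 uM D-luciferin and 10 uM ATP in 50 mM Tris acetate pH 7.5, 10 mM Mg acetate, 0.01% Tween-20, 0.05% BSA; 6-point qHTS titration about 60 µM downward; luminescence read.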
NPC1 promoter act: activators of NPC1 promoter; Huh7 NPC1 promoter luciferase reporter, 24 h; Potency, µM (series often up to 9.22 µM), for inactives: top-dose activation, usual class: activators; hit rate 2.4% among 320,000; AID 485313; further: % of control where 0% means no effect; nearly all actives have a fitted effect of over 60% in size
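Huh7 cells stably carrying NPC1 promoter–luciferase, plated in Opti-MEM with 10% FBS for 2 h, were exposed to compound in DMSO for 24 h at 37 °C; luciferase reagent was added for 10 min and luminescence read.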
ELG1 repair inh: ELG1-dependent DNA repair inhibition; Potency, µM (highest dose often 46.1 µM), without a hit: top-dose activity change, negative = inhibition, hits mostly inhibitors; hit rate 2.3% among 330,000; HEK293T ELG1-luciferase reporter, luminescence, 16 h; DNA damage induced by 5-fluorouridine; further: on the % scale 0 is the no-effect control and ±100 the full control effect; nearly all actives have a fitted effect of over 55% in size
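DMSO vehicle served as the neutral condition. Each well held 2,000 cells given 5-fluorouridine plus compound; after 16 hr at 37 °C/5% CO2, ONE-Glo was added and luciferase measured 30 min later.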
Rab9 prom act: Rab9 promoter activation | Potency, µM (titrated, usually from 9.22 µM), without a hit: at the highest dose activation, negative = inhibition, hits mostly activators | AID 485297 | Huh7 Rab9 promoter-luciferase reporter, luminescence, 24 h | hit rate 2.8% among 320,000; further: % of control where 0% means no effect; nearly all actives have a fitted effect of over 60% in size
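Steps: seed 1500 Huh7 Rab9-luc cells per well, rest 2 h at 37 °C; add compound in DMSO; incubate 24 h; add luciferase reagent, 10 min ambient; read luminescence.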
SMN2 splice enh: SMN2 splice variant enhancement. hit rate 2.8% among 210,000. Potency, µM (series often up to 46.1 µM), without a hit: top-dose activity change, positive = activation, actives largely listed as activators. HEK293 SMN2-luciferase splicing reporter, luminescence, 30-36 h; further: % of control where 0% means no effect; nearly all actives have a fitted effect of over 55% in size
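HEK293 cells carry an SMN2 minigene-luciferase reporter in which exon 7 inclusion puts luciferase in frame. Cells were seeded at 2000 cells/well, attached for 10-12 hours, then exposed to compounds for 30-36 hours at 37C before ONE-Glo luminescence.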
ELG1 genotox: inducers of genotoxicity in HEK293T ELG1-luciferase cells; Potency, µM (titrated, usually from 46 µM), for inactives: top-dose activity change, positive = activation, actives largely listed as activators; hit rate 1.3% among 330,000; HEK293T ELG1-luciferase reporter, luminescence, 16 h; further: % of control where 0% means no effect; nearly all actives have a fitted effect of over 60% in size
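After overnight (16 hr) compound treatment at 37 °C, ELG1-luciferase HEK293T cells were lysed with ONE-Glo; luminescence quantified 30 min later at room temperature.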
* = called active by the depositor; ? = inconclusive; nt = no result given; [ ] = remark or other dose. Compounds with a hit are over-represented: about 9.2% of the library has one in this group of screens. The call rests on the fitted dose curve; in most records, active means well fitted curve in the direction sought with a large enough effect; inconclusive means small, poorly fitted or top-dose-only effect, or another doubt; inactive means no such curve, though single readings can be large; an effect the other way counts as inactive or inconclusive. Potency means the concentration at half of the fitted maximal effect.

SMILES | FLuc modulator | NPC1 promoter act | ELG1 repair inh | Rab9 prom act | SMN2 splice enh | ELG1 genotox
O=C(Nc1ccc(C(F)(F)F)cc1)c1cnc(N2CCN(c3ccccn3)CC2)c2ccccc12 | -5% | -7% | 5.2µM* | -14% | -33% | 0%
Cc1ccc(-n2ncc3c(NC4CCCCC4)ncnc32)cc1Cl | 1.1µM* | nt | nt | nt | nt | nt
N#Cc1ccc2c(c1)N(CCCN1CCC(O)CC1)c1ccccc1S2 | nt | nt | nt | nt | -22% | nt
[ClH+][Cu][ClH+].[Cu].[OH2+]c1ccc2ccccc2c1CN1CCCCC1.[OH2+]c1ccc2ccccc2c1CN1CCCCC1 | nt | nt | nt | nt | -24%[9.22 µM] | nt
O=C(COc1ccccc1F)Nc1ccc2nc(SCC(=O)N3CCc4ccccc43)sc2c1 | -11% | nt | nt | nt | nt | nt
Cc1ccc(NC(=O)CCC(=O)N2CCN(S(=O)(=O)c3ccc(C)cc3)CC2)cc1 | 3% | -3% | 2% | -7% | nt | 3%
O=C(N/N=C/c1ccc2nccnc2c1)c1ccncc1 | ? | -8% | -1% | 0% | nt | -1%
CSCC[C@@H](C(=O)Nc1ccc2c(c1)OCCO2)N1Cc2ccccc2C1=O | 19µM* | 9% | ? | 5% | 20% | ?
Cc1ccc(C(=O)Nc2cccc(C(=O)O)c2)cc1 | 0.15µM* | ? | ? | ? | 1µM* | ?
COc1ccc(N2C(=NC(=O)C3CC3)SC3CS(=O)(=O)CC32)cc1Cl (stereo not drawn) | 1% | -2% | 1% | -1% | nt | 5%
Cc1ccc(C(=O)N/C(=C\c2ccccc2)C(=O)OCc2ccccc2)cc1 | 15µM* | ? | ? | ? | 20µM* | ?
COc1ccc(C(=O)OC(C)C(=O)Nc2cc(C(F)(F)F)ccc2Cl)c(OC)c1OC (stereo not drawn) | 2% | -3% | 21µM* | -3% | -29% | -4%
Cc1ccc(C)c(NC(=S)Nc2ncccc2C)c1 | 17µM* | 22% | ? | ? | nt | ?
C/C(=N\NC(=O)c1ccc(Br)cc1)c1ccccc1 | 3.4µM* | 0.56µM* | ? | 1.3µM* | 13µM* | ?
COc1ccc(OCc2cc(C(=O)NCC(C)(C)N3CCOCC3)no2)c(Cl)c1 | ? | 4% | 15% | 17% | nt | -3%
O=C(Nc1ccccc1-c1nnc(SCc2ccccc2)o1)c1ccccc1 | 4% | 1% | -3% | 0% | -22% | -5%
CC(NC(=O)C12CC3CC(CC(C3)C1)C2)C(=O)N/N=C/C1=C(N2CCOCC2)C(=C\c2cccc([N+](=O)[O-])c2)/CC1 (stereo not drawn) | 1% | -4% | 6.5µM* | -3% | 0% | -3%
CCOc1ccc(Cn2nnc(-c3ccc(S(C)(=O)=O)cc3)n2)cc1OCC | 2% | -5% | 2% | -11% | nt | 7%
CCOC(=O)C1=C(c2ccccc2)c2ccc(OC)cc2N(S(=O)(=O)C(F)(F)F)C1C(=O)OCC (stereo not drawn) | nt | nt | 15µM* | nt | nt | -3%
Cc1ccc2oc(C(=O)Nc3cc(C)on3)c(C)c2c1 | 0.76µM* | 3.2µM* | ? | 2.5µM* | nt | ?
COc1cccc(NC(=O)CC(=O)c2ccccc2)c1 | 17µM* | 3.5µM* | ? | 2.8µM* | nt | ?
CCc1cc2c(SC(C)C(=O)NC3CCCC3)ncnc2s1 (stereo not drawn) | nt | nt | ? | nt | nt | -1%
Cn1cncc1C#Cc1ccc2cc(CCO)oc(=O)c2c1 | -19% | 13% | 26% | -1% | nt | 7%
COc1ccc(-c2cc3ccc(O)c(CN4CCC(C)CC4)c3oc2=O)cc1OC | -1% | nt | nt | nt | nt | nt
CC(NC(=O)CCc1nnc(-c2ccc(-c3ccccc3)cc2)o1)c1nccs1 (stereo not drawn) | 17µM* | 18% | ? | 13% | 10µM* | 4%
SMILES | FLuc modulator | NPC1 promoter act | ELG1 repair inh | Rab9 prom act | SMN2 splice enh | ELG1 genotox
NC(=O)c1ccc2nc(NC(=O)c3ccc(N)cc3)sc2c1 | 3µM* | ? | ? | ? | ? | 16%
O=C(NC(C(=O)N/N=C/c1c2ccccc2cc2ccccc12)c1n[nH]c(=O)c2ccccc12)c1ccccc1 (stereo not drawn) | 1% | 0% | -23% | 8% | nt | -3%
COc1ccc(/C=N/Nc2ncccc2[N+](=O)[O-])c(OC)c1 | 1.1µM* | ? | ? | 3.5µM* | 11µM* | 2.6µM*
O=C(O)CCC/C=C\C[C@H]1C(=O)C[C@@H](O)[C@@H]1/C=C/[C@@H](O)CCc1ccccc1 | nt | nt | nt | nt | -4% | nt
Cc1ccc(NC(=O)CCNC(=O)c2ccc([N+](=O)[O-])cc2)cc1S(=O)(=O)N(C)C | -3% | -9% | 13µM* | -3% | -28% | -16%
O=C(CSc1nnc(COc2ccc(Cl)cc2Cl)o1)Nc1ccccn1 | ? | 1% | ? | -3% | nt | 1%
CC(=O)Nc1ccc2nc(NC(=O)c3ccc([N+](=O)[O-])s3)sc2c1 | 5.4µM* | 22% | -8% | ? | nt | 3%
CCOc1ccc(NC(=O)c2cccs2)c([N+](=O)[O-])c1 | ? | ? | ? | 1.6µM* | 7.1µM* | ?
Oc1cccc(/C=N/N2CCCCC2)c1O | 9.5µM* | -3% | ? | -16% | nt | ?
CCOc1ccc(OCC)c(NC(=O)c2cc(-c3cccs3)nc3ccccc23)c1 | -3% | nt | nt | nt | 7% | nt
CCOc1ccc2nc(N3CCCC(C(=O)NCc4ccc(C)cc4)C3)sc2c1 (stereo not drawn) | -19% | nt | nt | nt | 16% | nt
Cc1ccc2nc(-c3ccc(SCC(=O)N4CCc5ccccc54)nc3)[nH]c2c1 | 0.27µM* | 3.5µM* | ? | 3.2µM* | 11µM* | 0%
Cc1ccccc1NC(=O)Cc1c(O)c2ccccc2[nH]c1=O | 3% | -1% | 17% | 5% | -11% | 2%
COc1ccc(C(=O)NCCc2c[nH]c3ccccc23)cc1 | 9.5µM* | 2.8µM* | ? | 1.6µM* | nt | 9.2µM*
COCCCNc1nc2c(-c3ccc(Cl)cc3)nnn2c2ccccc12 | -1% | -3% | 16% | -7% | -5% | -1%
O=C(Nc1ccc2c(c1)OCCO2)c1cccs1 | 5.4µM* | 2.8µM* | ? | 1.6µM* | 6.3µM* | 16µM*
c1ccc(-c2nc(C3CCCCC3)no2)cc1 | 17µM* | 12% | ? | 7% | 24% | 21µM*
O=S(=O)(Oc1ccc(C(=S)N2CCOCC2)cc1)c1ccc(Cl)cc1 | -4% | -2% | -25% | -2% | nt | -1%
COc1ccc(N(C(=O)c2ccccc2C)S(=O)(=O)c2ccc3c(c2)n(C)c(=O)n3C)cc1 | 0% | nt | nt | nt | -3% | nt
